# Source: PubChem BioAssay (NCI)
# The panel holds about 83,000 compounds, 20% with a hit somewhere; the sample as a whole holds those more often.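 Method: cells in 96-well plates; compound added at one concentration; 48 h incubation; percent growth measured; values under 10 scored active.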 Calls of active or inactive are those of the source.
# System: LOX IMVI melanoma
# Assay: NCI-60 one-dose screen, 48 h (100 = growth as untreated, 0 = no growth, -100 = all killed)
# Conditions: 10 µM unless noted
# Description: Growth inhibition of the LOX IMVI human tumor cell line is measured as a screen for anti-cancer activity. Cells are grown in 96 well plates and exposed to the test compound for 48 hours. Compounds are tested at a single concentration, which is 10^-5 M for most compounds. The reported endpoint is percent growth (GI% or GIPRCNT), where numbers from 0 - 100% represent growth inhibition, and numbers from -100% - 0 represent cell death. For example, a value of 40 represents 60% growth inhibition. A value of 0 means no net growth occurred over the course of the experiment. A value of -40 indicates 40% of cells at the beginning of the experiment died by the end of the experiment. A value of -100 means all cells are dead at the end of the experiment.
# NCI-60 Human Tumor Cell Lines Screen was performed using the standard one-dose NCI protocol, which is described in more detail at https://dtp.cancer.gov/discovery_development/nci-60/default.htm.
# Compounds with GIPRCNT values below 10 were considered active. Activity score was based on GIPRCNT using the following formula: […]
# Score is 0 for GIPRCNT values of 100 or above, 50 for GIPRCNT values of 0, and 100 for GIPRCNT values of -100.
row,Compound,growth
1,C=C1C(=O)O[C@H]2[C@H]1CC/C(COC(=O)c1cc3cc(F)ccc3[nH]1)=C\CC[C@@]1(C)O[C@@H]21,-87.2% (active)
2,N=C(N)c1ccc(-c2ccc(-c3ccc(Cl)cc3)o2)o1,-73% (active)
3,O=C(O)c1cccc(N/C=C/C(=O)c2cc3cc(Br)ccc3oc2=O)c1,97.9% (inactive)
4,CCN(CC)c1ccc(/C=N\NC(=O)c2cccc(Nc3ccnc(C(F)(F)F)c3)c2)c(O)c1,-6.15% (active)
5,COc1cccc2c(N=NC(=O)c3ccc(S(N)(=O)=O)cc3)c(O)[nH]c12,99.5% (inactive)
6,Fc1ccc(CNc2c3ccccc3nc3ccccc23)cc1,9.43% (active)
7,Cc1c2cc[nH]c(=O)c2c(C)c2c1[nH]c1ccc(OC(=O)c3ccccc3)cc12,13.7% (inactive)
8,O=C(OC[C@@H]1CO1)c1cccc2c(=O)c3ccccc3[nH]c12,-78.1% (active)
9,Cn1c(/C=C/[N+](=O)[O-])cc2ccccc21,-79.7% (active)
10,N#CCC1=NC(c2cccs2)=Nc2ccccc2S1,99.1% (inactive)
11,C=CC(C)(O)CC/C=C(\CO)C(=O)OC1C(C)OC(O[C@](C)(C=C)CC/C=C(\CO)C(=O)O[C@H]2C[C@@]3(C(=O)OC4OC(CO)C(O)C(O)C4OC4OC(C)C(OC5OC(CO)C(O)C5O)C(OC5OC(CO)C(O)C(O)C5O)C4O)C(CC2(C)C)C2=CCC4[C@@]5(C)CC[C@H](OC6OC(COC7OC(C)C(O)C(O)C7OC7OCC(O)C(O)C7O)C(O)C(O)C6NC(C)=O)C(C)(C)C5CC[C@@]4(C)[C@]2(C)C[C@H]3O)C(O)C1O (stereo not given in full),-36.7% (active)
12,CC(C)c1ccc(-n2c(=S)[nH]c3sc4c(c3c2=O)CCC(=O)C4)cc1,43.3% (inactive)
13,CN1C(=O)N(C)C2C1NC(=S)N2/N=C/C=C/c1ccccc1[N+](=O)[O-] (stereo not given),31.6% (inactive)
14,CC(C(=O)O)n1c(O)c(C=Nc2cccnc2)sc1=S (stereo not given),101% (inactive)
15,Cn1cc(-c2nc(-c3c[nH]c4ccncc34)cs2)c2cc(Br)ccc21,-90% (active)
16,Clc1nccc2c(-c3csc(-c4c[nH]c5ccccc45)n3)c[nH]c12,28.2% (inactive)
17,Cc1cc2oc(=O)cc(CP(=O)(O)O)c2cc1O,98.7% (inactive)
18,CCN(CC)c1ccc(/C=C\c2cc(C)c3cc(C)ccc3n2)cc1,18.1% (inactive)
19,CCC(CC)(N(CC(=O)O)CC(=O)O)C(CC)(CC)N(CC(=O)O)CC(=O)O,98.6% (inactive)
20,O=C(Cn1nnc2ccccc21)N/N=C/c1ccccc1F,101% (inactive)

row,Compound,growth
1,N#Cc1nc2c(S(=O)(=O)c3ccccc3)c(N)n(Cc3cccnc3)c2nc1C#N,88.3% (inactive)
2,CC(C)CCSc1nc(Nc2ccccc2)c(C#N)c(-c2ccccc2)n1,25.5% (inactive)
3,CCOC(=O)n1cc(-c2nonc2-c2cn(C)c3ccccc23)c2ccccc21,41.7% (inactive)
4,COP(=O)(OC)c1nnn(-c2cccc([N+](=O)[O-])c2)c1C,96% (inactive)
5,CCOC(=O)c1c(C)c2c(n1C)CSc1cc(S(=O)(=O)c3ccccc3)c(=O)[nH]c1-2,31.9% [100 µM] (inactive)
6,Cc1cscc(C)c1=S,70.4% (inactive)
7,Cc1nc2ccccc2c(/C=C/c2ccc(C(F)(F)F)cc2)c1C(=O)/C=C/c1ccccc1,-92.2% (active)
8,COc1ccc(C(c2cc(OC)c(OC)c(OC)c2)N2CCN(Cc3ccccc3)CC2)cc1 (stereo not given),67% (inactive)
9,CCn1cc(C(=O)N/N=C/c2ccc(Br)cc2)c(=O)c2cc(F)c(N3CCNC(C)C3)c(F)c21 (stereo not given),-78.2% (active)
10,C#CCOc1cccc(-c2ncc3cc(NC(=O)CCl)ccc3n2)c1,-50.4% (active)
11,COC1=CC(c2ccc[nH]2)=N/C1=C\c1[nH]c(C)c(CC(=O)OCc2ccccc2)c1C,-75.4% (active)
12,O=C(CCCCNC(=O)c1cc(=O)c(O)co1)Nc1ccccc1,45.3% (inactive)
13,CN1CCCc2cc(/C=C3/SC(=S)N(CCc4ccc(O)cc4)C3=O)ccc21,77.3% (inactive)
14,CC(C)=CC(=O)N[C@@H]1CC2CCC3C(CC[C@@]4(C)C3CC[C@@H]4C(C)N(C)C)[C@@]2(C)C[C@@H]1O (stereo not given in full),1.62% (active)
15,Cc1nc2sc(C(=O)Nc3cccc(Cl)c3)c(N)c2cc1C(O)c1ccccc1 (stereo not given),45.3% (inactive)
16,COc1ccc(-c2ccc(-c3ccc(C(=N)N)cn3)s2)cc1,55% (inactive)
17,CCCCCCOC(=O)CC1=C(C)/C(=C/c2[nH]c(-c3ccc[nH]3)cc2OC)N=C1C,-82% (active)
18,C=C(C)[C@@H]1CC[C@]2(CO)CC[C@]3(C)[C@H](CC[C@@H]4[C@@]5(C)CCC(NCCc6ccc(O)cc6)C(C)(C)[C@@H]5CC[C@]43C)[C@@H]12 (stereo not given in full),-96.8% (active)
19,O=C1NC(=Nc2ccc(O)cc2)S/C1=C\c1cccs1,32.1% (inactive)
20,CCCCCn1sc(=O)n(Cc2ccc(CNC(=O)OCc3ccc4c(Cl)cc(Cl)c(O)c4n3)cc2)c1=O,51.8% (inactive)
